# Activity calls are given as the source filed them. The calls were made as follows: active = hit-call score of the fitted dose curve at least 0.9, where 1 is the maximum; inactive = score below 0.9.
# Read-out: CD69, CD69 (gene 969)
# Assay: BSK_SAg_CD69: BioMAP Diversity Plus: SAg Assay for CD69 Biomarker Activity (AID 2283089);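 as to AC50: cell surface CD69 protein quantified by ELISA with fluorescence detection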
# Conditions: primary human HUVEC with PBMC; actives raise or lower the signal
# Method in brief: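 ELISA, fluorescence read-out: CD69 on human umbilical vein endothelial cell + PBMC co-culture, 24 h post-dosing. Gain or loss of signal fitted bidirectionally against DMSO baseline.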
# Chain of E-selectin (Homo sapiens) (P16581 whole entry, looked up): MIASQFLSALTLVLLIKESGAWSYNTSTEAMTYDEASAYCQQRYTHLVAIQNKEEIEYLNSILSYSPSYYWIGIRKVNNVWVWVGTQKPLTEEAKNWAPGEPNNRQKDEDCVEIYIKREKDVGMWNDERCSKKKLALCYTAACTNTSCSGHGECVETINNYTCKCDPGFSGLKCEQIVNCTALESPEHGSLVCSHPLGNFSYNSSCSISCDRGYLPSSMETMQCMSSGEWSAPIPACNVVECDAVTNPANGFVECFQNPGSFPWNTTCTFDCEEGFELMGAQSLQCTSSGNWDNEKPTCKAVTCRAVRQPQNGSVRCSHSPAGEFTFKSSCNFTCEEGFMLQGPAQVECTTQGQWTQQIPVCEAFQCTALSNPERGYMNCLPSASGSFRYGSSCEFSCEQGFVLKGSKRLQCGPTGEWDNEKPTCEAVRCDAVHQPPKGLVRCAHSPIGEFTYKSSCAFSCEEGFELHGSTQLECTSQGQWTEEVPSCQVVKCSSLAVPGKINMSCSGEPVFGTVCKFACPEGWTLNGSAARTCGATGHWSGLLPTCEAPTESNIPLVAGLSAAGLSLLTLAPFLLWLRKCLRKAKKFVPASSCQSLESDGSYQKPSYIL
Structure (SMILES),outcome,AC50
CCO[Si](CCCNC(N)=O)(OCC)OCC,inactive,–
O=C(O)Cn1c(=O)n(Cc2ccc(Br)cc2F)c(=O)c2ccc(Cl)cc21,inactive,–
COc1ccc2cc(S(=O)(=O)N[C@H](CC(=O)N[C@H](Cc3ccc(CN4[C@H](C)CCC[C@@H]4C)cc3)C(=O)N(C)C(C)C)c3ccc4c(c3)OCO4)ccc2c1,–,24.5 µM (active)
CC(C)(C)c1csc(-c2cc3cc(OCc4ccccc4CC(=O)O)ccc3o2)n1,–,19.8 µM (active)
Cc1ccc(C(C)C)cc1,inactive,–
O=C(O)c1ccccc1C(=O)OCc1ccccc1,inactive,–
CCCCCCCC[Si](OCC)(OCC)OCC,–,25.4 µM (active)
CCN(Cc1cccnc1)C(=O)c1cccc(Cl)c1[C@]1(C)C(=O)N(Cc2ccc(OC)cc2OC)c2ccc(Cl)cc21,–,7.2 µM (active)
O=C(O)c1ccccc1-n1cc(C(=O)O)c(=O)c2cc(Nc3c(F)cc(F)cc3Cl)c(Cl)cc21,inactive,–
Cc1cc2c(cc1C(F)(F)F)N(C(=O)Nc1ccc(Oc3cccnc3C)nc1)CC2,inactive,–
CCCCOC(=O)CC(CC(=O)OCCCC)(OC(C)=O)C(=O)OCCCC,inactive,–

# Read-out: Monocyte Chemoattractant Protein-1 (MCP1), CCL2 (gene 6347)
# Assay: BSK_SAg_MCP1: BioMAP Diversity Plus: SAg Assay for Monocyte Chemoattractant Protein-1 (MCP1) Biomarker Activity (AID 2283090)
# Conditions: primary human HUVEC with PBMC; actives raise or lower the signal
# Method in brief: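 MCP-1 levels in the endothelial–PBMC SAg co-culture were quantified by ELISA at 24 h post-dosing; both increases and decreases versus DMSO scored. Cytotoxicity monitored by SRB total protein in parallel cultures.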
Structure (SMILES),outcome,AC50
O=C(O)Cc1cc(I)c(Oc2ccc(O)c(I)c2)c(I)c1,inactive,–
Cc1cccc2ccccc12,inactive,–
O=c1c(-c2ccc(O)cc2)coc2cc(O)cc(O)c12,–,18.7 µM (active)
CC/C(=C(/CC)c1ccc(O)cc1)c1ccc(O)cc1,–,21.6 µM (active)
Cc1cc(F)ccc1-c1cc(N2CC[C@@H](O)[C@H]2CO)ncc1N(C)C(=O)C(C)(C)c1cc(C(F)(F)F)cc(C(F)(F)F)c1,–,10.3 µM (active)
O=C1O[C@H]([C@@H](O)CO)C(O)=C1O,inactive,–
CO[C@H]1/C=C/O[C@@]2(C)Oc3c(C)c(O)c4c(O)c(c(/C=N/N5CCN(C)CC5)c(O)c4c3C2=O)NC(=O)/C(C)=C\C=C\[C@H](C)[C@H](O)[C@@H](C)[C@@H](O)[C@@H](C)[C@H](OC(C)=O)[C@@H]1C,inactive,–
C[C@]12CC[C@@H]3c4ccc(O)cc4CC[C@H]3[C@@H]1CCC2=O,inactive,–
Oc1ccc2ccccc2c1,inactive,–
c1ccc(C[n+]2cccc3ccccc32)cc1,inactive,–
CCCCCCCCCCCO,inactive,–
O=C(Nc1ccc(Cl)cc1)Nc1ccc(Cl)c(Cl)c1,–,3.32 µM (active)
CCCCCCCCOC(=O)c1cc(O)c(O)c(O)c1,–,20 µM (active)
CN1C(=O)N(c2ccccc2Br)Cc2cnc(Nc3ccc4c(c3)OCC(CO)O4)nc21 (configuration not stated),–,1.9 µM (active)
Cc1occc1C(=O)Nc1ccc(C(=O)N2CCC(F)(F)/C(=C\C(=O)N3CCC(N4CCCCC4)CC3)c3ccccc32)cc1,inactive,–
Cc1oc2c(NC(=O)c3c(Cl)cccc3Cl)cccc2c1C(C)(C)O,–,7.57 µM (active)
O=C=NCCCCCCN=C=O,inactive,–
c1ccc2ccccc2c1,inactive,–
O=CCCCC=O,inactive,–

Structure (SMILES),outcome,AC50
COc1cc(C(=O)NC2CCN(C)CC2)ccc1Nc1ncc2c(n1)N(C1CCCC1)CC(F)(F)C(=O)N2C,–,13.9 µM (active)
O=C1c2ccccc2C(=O)N1CCc1noc(-c2ccc(CN3CCCCCC3)s2)n1,inactive,–
CCCC(=O)OCCC(C)C,inactive,–
Clc1cc(Cl)c2c(c1)N=C1CCCCCN1C2,inactive,–
CC(C)(c1cc(Br)c(O)c(Br)c1)c1cc(Br)c(O)c(Br)c1,–,29 µM (active)
CCCOC(=O)c1cc(O)c(O)c(O)c1,–,29 µM (active)
O=C(OCCCCCCOC(=O)c1ccccc1)c1ccccc1,inactive,–
CC(C)(C)c1cc(/C=C2\SC(N)=NC2=O)cc(C(C)(C)C)c1O,–,12.7 µM (active)
CCO[Si](CCCNC(N)=O)(OCC)OCC,inactive,–
O=C(O)Cn1c(=O)n(Cc2ccc(Br)cc2F)c(=O)c2ccc(Cl)cc21,inactive,–
COc1ccc2cc(S(=O)(=O)N[C@H](CC(=O)N[C@H](Cc3ccc(CN4[C@H](C)CCC[C@@H]4C)cc3)C(=O)N(C)C(C)C)c3ccc4c(c3)OCO4)ccc2c1,–,19.1 µM (active)
CC(C)(C)c1csc(-c2cc3cc(OCc4ccccc4CC(=O)O)ccc3o2)n1,–,29.9 µM (active)
Cc1ccc(C(C)C)cc1,inactive,–
O=C(O)c1ccccc1C(=O)OCc1ccccc1,inactive,–
CCCCCCCC[Si](OCC)(OCC)OCC,inactive,–
CCN(Cc1cccnc1)C(=O)c1cccc(Cl)c1[C@]1(C)C(=O)N(Cc2ccc(OC)cc2OC)c2ccc(Cl)cc21,–,5.36 µM (active)
O=C(O)c1ccccc1-n1cc(C(=O)O)c(=O)c2cc(Nc3c(F)cc(F)cc3Cl)c(Cl)cc21,inactive,–
Cc1cc2c(cc1C(F)(F)F)N(C(=O)Nc1ccc(Oc3cccnc3C)nc1)CC2,inactive,–
CCCCOC(=O)CC(CC(=O)OCCCC)(OC(C)=O)C(=O)OCCCC,inactive,–

# Read-out: E-selectin (Homo sapiens) (UniProt P16581)
# Assay: BSK_SAg_Eselectin: BioMAP Diversity Plus: SAg Assay for Eselectin Biomarker Activity (AID 2283091)
# Conditions: primary human HUVEC with PBMC; actives raise or lower the signal
# Method in brief: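 E-selectin ELISA readout at 24 h post-dosing in human umbilical vein endothelial cell/PBMC co-culture; gain or loss of signal fitted relative to DMSO baseline.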
Structure (SMILES),AC50,outcome
O=C(O)Cc1cc(I)c(Oc2ccc(O)c(I)c2)c(I)c1,20 µM (active),–
Cc1cccc2ccccc12,–,inactive
O=c1c(-c2ccc(O)cc2)coc2cc(O)cc(O)c12,24.9 µM (active),–
CC/C(=C(/CC)c1ccc(O)cc1)c1ccc(O)cc1,8.84 µM (active),–
Cc1cc(F)ccc1-c1cc(N2CC[C@@H](O)[C@H]2CO)ncc1N(C)C(=O)C(C)(C)c1cc(C(F)(F)F)cc(C(F)(F)F)c1,10.2 µM (active),–
O=C1O[C@H]([C@@H](O)CO)C(O)=C1O,–,inactive
CO[C@H]1/C=C/O[C@@]2(C)Oc3c(C)c(O)c4c(O)c(c(/C=N/N5CCN(C)CC5)c(O)c4c3C2=O)NC(=O)/C(C)=C\C=C\[C@H](C)[C@H](O)[C@@H](C)[C@@H](O)[C@@H](C)[C@H](OC(C)=O)[C@@H]1C,–,inactive
C[C@]12CC[C@@H]3c4ccc(O)cc4CC[C@H]3[C@@H]1CCC2=O,–,inactive
Oc1ccc2ccccc2c1,10.8 µM (active),–
c1ccc(C[n+]2cccc3ccccc32)cc1,–,inactive
CCCCCCCCCCCO,–,inactive
O=C(Nc1ccc(Cl)cc1)Nc1ccc(Cl)c(Cl)c1,2.6 µM (active),–
CCCCCCCCOC(=O)c1cc(O)c(O)c(O)c1,16 µM (active),–
CN1C(=O)N(c2ccccc2Br)Cc2cnc(Nc3ccc4c(c3)OCC(CO)O4)nc21 (configuration not stated),1.37 µM (active),–
Cc1occc1C(=O)Nc1ccc(C(=O)N2CCC(F)(F)/C(=C\C(=O)N3CCC(N4CCCCC4)CC3)c3ccccc32)cc1,–,inactive
Cc1oc2c(NC(=O)c3c(Cl)cccc3Cl)cccc2c1C(C)(C)O,7.6 µM (active),–
O=C=NCCCCCCN=C=O,–,inactive
c1ccc2ccccc2c1,–,inactive
O=CCCCC=O,30.3 µM (active),–

Structure (SMILES),AC50,outcome
COc1cc(C(=O)NC2CCN(C)CC2)ccc1Nc1ncc2c(n1)N(C1CCCC1)CC(F)(F)C(=O)N2C,11.4 µM (active),–
O=C1c2ccccc2C(=O)N1CCc1noc(-c2ccc(CN3CCCCCC3)s2)n1,16.9 µM (active),–
CCCC(=O)OCCC(C)C,–,inactive
Clc1cc(Cl)c2c(c1)N=C1CCCCCN1C2,–,inactive
CC(C)(c1cc(Br)c(O)c(Br)c1)c1cc(Br)c(O)c(Br)c1,22.1 µM (active),–
CCCOC(=O)c1cc(O)c(O)c(O)c1,14.3 µM (active),–
O=C(OCCCCCCOC(=O)c1ccccc1)c1ccccc1,–,inactive
CC(C)(C)c1cc(/C=C2\SC(N)=NC2=O)cc(C(C)(C)C)c1O,7.42 µM (active),–
CCO[Si](CCCNC(N)=O)(OCC)OCC,–,inactive
O=C(O)Cn1c(=O)n(Cc2ccc(Br)cc2F)c(=O)c2ccc(Cl)cc21,–,inactive
COc1ccc2cc(S(=O)(=O)N[C@H](CC(=O)N[C@H](Cc3ccc(CN4[C@H](C)CCC[C@@H]4C)cc3)C(=O)N(C)C(C)C)c3ccc4c(c3)OCO4)ccc2c1,31.7 µM (active),–
CC(C)(C)c1csc(-c2cc3cc(OCc4ccccc4CC(=O)O)ccc3o2)n1,32.1 µM (active),–
Cc1ccc(C(C)C)cc1,–,inactive
O=C(O)c1ccccc1C(=O)OCc1ccccc1,–,inactive
CCCCCCCC[Si](OCC)(OCC)OCC,20.7 µM (active),–
CCN(Cc1cccnc1)C(=O)c1cccc(Cl)c1[C@]1(C)C(=O)N(Cc2ccc(OC)cc2OC)c2ccc(Cl)cc21,7.27 µM (active),–
O=C(O)c1ccccc1-n1cc(C(=O)O)c(=O)c2cc(Nc3c(F)cc(F)cc3Cl)c(Cl)cc21,–,inactive
Cc1cc2c(cc1C(F)(F)F)N(C(=O)Nc1ccc(Oc3cccnc3C)nc1)CC2,–,inactive
CCCCOC(=O)CC(CC(=O)OCCCC)(OC(C)=O)C(=O)OCCCC,–,inactive

# — PubChem BioAssay (EPA / NIEHS)
